The text below walks through data of PubChem BioAssay (NCI).

Among the test systems are SR leukemia; RPMI-8226 leukemia; OVCAR-8 ovarian; OVCAR-5 ovarian; SK-OV-3 ovarian; IGROV1 ovarian; HS 578T breast; NCI/ADR-RES ovarian; OVCAR-3 ovarian; OVCAR-4 ovarian.
Assay in all cases: NCI-60 one-dose screen, 48 h (100 = growth as untreated, 0 = no growth, -100 = all killed)
What all share (settings): 10 µM unless noted

Values joined by “and” are separate entries in the source; they are usually repeats but may differ in a detail not shown here. Equal entries are not always repeated. This is part of a sample that, as a whole, favours compounds with a hit. Of some 83,000 tested, about 20% had one in any assay.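 Values shown are percent growth following 48 h exposure of cells in 96-well plates to a single concentration of compound; below 10 was considered active.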 Values without a mark were called inactive. Active and inactive are the calls of the source.

Consider `Cc1c(C(C)(C)O)cn2ncnc(Oc3ccc(NC(=O)Nc4ccc(Cl)c(C(F)(F)F)c4)cc3)c12`, for which the growth was -3.12% (active) with SR leukemia; 37% in the assay on RPMI-8226 leukemia; 49.1% with OVCAR-8 ovarian; 100% in the assay with OVCAR-5 ovarian; 83.9% in the assay with SK-OV-3 ovarian; 37.6% in the assay with IGROV1 ovarian. In addition, the growth with HS 578T breast was 49.4%; in the assay with NCI/ADR-RES ovarian it was 64%.
As for `C=C[C@]1(C)C=C2CC[C@@H]3C(C)(C)C(=O)CC[C@@]3(C)[C@@H]2CC1`, the growth in the assay on SR leukemia is 102%; with RPMI-8226 leukemia, 98.3%; in the assay with OVCAR-8 ovarian, 103%; in the assay on OVCAR-5 ovarian it was 111%; in the assay on SK-OV-3 ovarian, 111%; in the assay with IGROV1 ovarian, 11.3%. The growth is 109% with OVCAR-3 ovarian, 104% in the assay on HS 578T breast and 110% in the assay on NCI/ADR-RES ovarian.
Consider `C=C(C)[C@@H]1CC[C@]2(C(=O)O)CC[C@]3(C)[C@H](CC[C@@H]4[C@@]5(C)CCC(N)C(C)(C)[C@@H]5CC[C@]43C)[C@@H]12` (stereo not given in full), for which the growth in the assay with SR leukemia was -8.86% (active); with RPMI-8226 leukemia, -33.6% (active); with OVCAR-8 ovarian, 20.8%; in the assay on OVCAR-5 ovarian, 96.6%; in the assay with SK-OV-3 ovarian, 106%; with IGROV1 ovarian, 74.4%. Besides, the growth is -31.5% (active) with OVCAR-3 ovarian, 93.1% in the assay with HS 578T breast and 69.7% in the assay on NCI/ADR-RES ovarian.
With `C[N+]1=C(/C=C\C=C\c2ccccc2)C(C)(C)c2ccccc21`, the growth was -14.3% (active) with SR leukemia; -25.5% (active) with RPMI-8226 leukemia; 12.2% in the assay with OVCAR-8 ovarian; 92.8% with SK-OV-3 ovarian; 19.9% in the assay on IGROV1 ovarian; -4.63% (active) in the assay on OVCAR-3 ovarian. The growth was 25% in the assay with HS 578T breast and 75.3% with NCI/ADR-RES ovarian.
Take `CN(C)C(=O)c1cc2cnc(Nc3ccc(-c4csc5c(=S)cc(N6CCOCC6)oc45)cc3)nc2n1C1CCCC1`: the growth with SR leukemia is -3.12% (active); in the assay on RPMI-8226 leukemia, -35.9% (active); with OVCAR-8 ovarian it was 7.87% (active); in the assay with OVCAR-4 ovarian it was 18.5%; with SK-OV-3 ovarian, 16.4%; in the assay on IGROV1 ovarian, 8.93% (active). The growth in the assay with OVCAR-3 ovarian is 13.6%; in the assay on HS 578T breast it was 5.04% (active); in the assay on NCI/ADR-RES ovarian it was 14.1%.
As to `CCCCSc1ccc2nc(-c3ccc(OCCCN=C(N)N)cc3)cn2c1`, the growth in the assay on SR leukemia is 85.8%; in the assay on RPMI-8226 leukemia, -27.2% (active); in the assay with OVCAR-8 ovarian, 90.9%; in the assay with OVCAR-4 ovarian, 96.8%; in the assay on SK-OV-3 ovarian it was 111%; in the assay on IGROV1 ovarian it was 52.3%. The growth in the assay on OVCAR-3 ovarian is 30.8%; with HS 578T breast, 35.5%; in the assay with NCI/ADR-RES ovarian, 104%.
As to `Cc1nc2cccc(NCCCCC(=O)NO)c2c(=O)n1-c1ccccc1`, the growth with SR leukemia was 29.4%; in the assay on RPMI-8226 leukemia, 36.1%; in the assay on OVCAR-8 ovarian, 39.5%; in the assay on OVCAR-4 ovarian, 68.7%; in the assay on SK-OV-3 ovarian it was 50.8%; in the assay with IGROV1 ovarian it was 58.2%. Further, the results for the growth in the assay on OVCAR-3 ovarian, in the assay on HS 578T breast and in the assay on NCI/ADR-RES ovarian were 68.1%, 55.2% and 75.3%, respectively.
As to `Cc1c(O)c(O)cc2c3c(oc12)CC(c1ccc2c(c1)OCO2)CC3=O` (stereo not given), the growth was 75.6% with SR leukemia; 87.5% with RPMI-8226 leukemia; 94.8% in the assay with OVCAR-8 ovarian; 89.4% in the assay on OVCAR-4 ovarian; 85.4% in the assay with SK-OV-3 ovarian; 38.6% in the assay with IGROV1 ovarian. The growth in the assay on OVCAR-3 ovarian was 86.4%; in the assay with HS 578T breast it was 92.2%; in the assay with NCI/ADR-RES ovarian, 90.3%.
With `CN(C)CCN1C(=O)c2c(c3c4ccccc4n4c3c3c2c2ccccc2n3C2CC(O)C(O)C4(C)O2)C1=O` (stereo not given), the growth was 5.57% (active) with SR leukemia; 18.5% in the assay with RPMI-8226 leukemia; 25.3% with OVCAR-8 ovarian; 55.6% with OVCAR-5 ovarian; 25.3% in the assay with SK-OV-3 ovarian; 16.5% in the assay with IGROV1 ovarian. Further, the growth with OVCAR-3 ovarian is 41.4%; in the assay with HS 578T breast, 41.7%; with NCI/ADR-RES ovarian it was 54.5%.
As to `CN(Cc1ccccc1)c1nc(Cl)c(C2CC(c3ccc(F)cc3)=NN2C=O)s1` (stereo not given), the growth with SR leukemia was 92.2%; in the assay on RPMI-8226 leukemia, 82.5%; with OVCAR-8 ovarian, 100%; in the assay with OVCAR-4 ovarian it was 90.9%; with SK-OV-3 ovarian, 113%; in the assay on IGROV1 ovarian, 89.4%. Moreover, the growth is 100% with OVCAR-3 ovarian, 97.9% in the assay on HS 578T breast and 90.2% in the assay with NCI/ADR-RES ovarian.
Consider `COc1c(NC=O)c2c(c([N+](=O)[O-])c1OC)C(=O)OC2`, for which the growth with SR leukemia is 86.9%; in the assay on RPMI-8226 leukemia, 78% and 96.5%; in the assay with OVCAR-8 ovarian, 101% and 109%; in the assay on OVCAR-5 ovarian it was 120% and 99.7%; in the assay on SK-OV-3 ovarian, 107% and 108%; with IGROV1 ovarian it was 103%. In addition, the growth was 115% with OVCAR-3 ovarian; 109% and 86.8% with HS 578T breast; 117% and 108% with NCI/ADR-RES ovarian.
Regarding `CC1=CC=C(NC(=O)/C=C/c2ccccc2)CC1Nc1nccc(-c2cccnc2)n1` (stereo not given), the growth was 15.3% in the assay with SR leukemia; 17.2% in the assay with RPMI-8226 leukemia; 61% in the assay on OVCAR-8 ovarian; 70% in the assay with OVCAR-4 ovarian; 57.6% with SK-OV-3 ovarian; 54.7% in the assay with IGROV1 ovarian. Further, the growth in the assay on OVCAR-3 ovarian was 19.9%; in the assay on HS 578T breast, 44.5%; in the assay on NCI/ADR-RES ovarian it was 47.6%.
For `Cn1ccnc1CN1CCSC(C(=O)Nc2ccccc2)C1` (stereo not given), the growth in the assay with SR leukemia was 96.8%; with RPMI-8226 leukemia, 88.5%; in the assay with OVCAR-8 ovarian it was 95.5%; with OVCAR-4 ovarian, 90.7%; with SK-OV-3 ovarian it was 98.7%; in the assay on IGROV1 ovarian, 94.5%. The growth was 102% in the assay with OVCAR-3 ovarian, 95.9% in the assay on HS 578T breast and 92.7% in the assay with NCI/ADR-RES ovarian.
